Shown are actives, neighbours in structure and some others; about 19% of the full set was active somewhere.
HT1080 IDH1KD tx = qHTS for induction of synthetic lethality in tumor cells producing 2HG: qHTS for the HT-1080-IDH1KD cell line | HT-1080 IDH1 knockdown viability, ATP luminescence, 48 h | Potency, µM (titrated, usually from 46.1 µM), for inactives: at the highest dose activity, negative = toxicity, most hits filed as cytotoxic | actives 2% (n = 360,000) | AID 686971, 2013;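 also: potency is read from the fitted curve at half-maximal effect; 0% = DMSO wells and -100% = cell-free medium wells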
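IDH1KD HT-1080 cells, 750/well, RPMI + 5% FBS; compound pinned after 2 h settling; 48 h, 37 °C; CellTiter-Glo luminescence; % activity normalised to DMSO and no-cell wells; curves fitted, classed by r2 and efficacy.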
DT40 TDP1 no CPT = qHTS for Inhibitors of human tyrosyl-DNA phosphodiesterase 1 (TDP1): qHTS in cells in absence of CPT. DT40 Tdp1-/- hTDP1 cells, no CPT, ATP luminescence, 48 h. Potency, µM (doses to about 46.2 µM), inactives show top-dose activity change, negative = growth inhibition, most hits filed as inhibitors. actives 15% (n = 420,000). AID 686978, 2013; also: potency is read from the fitted curve at half-maximal effect; nearly all actives have a fitted effect of over 55% in size
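Cells were dispensed at 400 per well, compounds added by pin tool, plates incubated ≥48 hr at 37 °C, then CellTiter-Glo added for 30 min at room temperature before luminescence reading. Line: DT40 Tdp1-/- complemented with hTDP1; camptothecin omitted.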
uPA generation = qHTS for Inhibitors of Cell Surface uPA Generation; cell surface uPA generation assay, qHTS; Potency, µM (top dose mostly 38.3 µM), for inactives: at the highest dose activity change, negative = inhibition, usual class: inhibitors; actives 0.31% (n = 330,000); AID 540303, 2011; active = well fitted inhibition curve with a large enough effect; inconclusive = small, poorly fitted or top-dose-only effect; inactive = no such curve, though single readings can be large or run the other way; tested in mouse RAW 264.7 cells; also: potency is read from the fitted curve at half-maximal effect; nearly all actives have a fitted effect of over 55% in size
IL1B secr inh = qHTS for Inhibitors of Inflammasome Signaling: IL-1-beta AlphaLISA Primary Screen; AID 743279, 2014; THP-1 LPS/ATP IL-1B secretion, AlphaLISA, 16 h; active compounds read low; activity change, % at 57.5 µM; actives 4.7% (n = 360,000); in the data active = activity change below about -50%; inconclusive = mostly about -30% to -49%
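THP-1 cells pretreated 1 hr with compounds (up to 57.5 uM final), then stimulated with LPS (250 ng/mL final) plus ATP (1.25 mM final); secreted IL-1B measured by AlphaLISA after 16 hr, decreased signal indicating inhibition.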
DT40 TDP1 CPT = qHTS for Inhibitors of human tyrosyl-DNA phosphodiesterase 1 (TDP1): qHTS in cells in presence of CPT; chicken DT40 Tdp1-/-;hTDP1 cells + 20 nM CPT, ATP luminescence, 48 h; Potency, µM (doses to about 46.2 µM), for the others: at the top dose activity change, negative = growth inhibition, hits mostly inhibitors; actives 12% (n = 420,000); AID 686979, 2013; also: potency is read from the fitted curve at half-maximal effect; nearly all actives have a fitted effect of over 55% in size
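Chicken DT40 Tdp1-/- cells stably complemented with human TDP1 were seeded at 400 cells/well in medium containing 20 nM camptothecin, exposed to pin-transferred compounds, and grown at 37 °C for at least 48 hr. Viability was read as ATP luminescence.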
HT1080-NT tox = qHTS for induction of synthetic lethality in tumor cells producing 2HG: qHTS for the HT-1080-NT fibrosarcoma cell line; HT-1080-NT fibrosarcoma viability, CellTiter-Glo ATP luminescence, 48 h; Potency, µM (top dose mostly 46.1 µM), inactives show at the highest dose activity, negative = less viability, hits mostly cytotoxic; actives 1.6% (n = 360,000);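 also: NT is the 2HG producing partner of a matched IDH1 knockdown line; potency is read from the fitted curve at half-maximal effect; 0% = DMSO-treated cells and -100% = media-only wells without cells; nearly all actives have a fitted effect of over 55% in size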
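HT-1080-NT; 750 cells/well; 5% FBS RPMI; 48 h compound, 37 degrees C; CellTiter-Glo luminescence; curve fitting and curve-class assignment.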
The depositor's hits bear a star; ? = inconclusive; · = no result shown; ! = not active in a repeat; [ ] = remark or other dose. Unless noted, calls follow the shape of the dose curve; as a rule, active = well fitted curve in the direction sought with a large enough effect; inconclusive = small, poorly fitted or top-dose-only effect, or another doubt; inactive = no such curve, though single readings can be large; an effect the other way counts as inactive or inconclusive. Unless noted, % is scaled to controls: 0 for no effect and ±100 for the full control effect.

SMILES	HT1080 IDH1KD tx	DT40 TDP1 no CPT	uPA generation	IL1B secr inh	DT40 TDP1 CPT	HT1080-NT tox
COc1ccccc1NC(=O)NCCN1CCN(c2cccc(Cl)c2)CC1	-10.4%	23.1µM*!	8.8%	?	?	-13.1%
O=C(NCc1cccnc1)/C(=C/c1ccc([N+](=O)[O-])cc1)NC(=O)c1ccccc1	-5.4%	-8.1%	0.2%	10.0	-14.2%	-2.0%
Cn1nc(Oc2ncc(C(F)(F)F)cc2Cl)cc1C(F)(F)F	0.0%	?	-1.2%	12.1	?	7.2%
COc1ccc(-c2nc3ccccc3s2)cc1NC(=O)c1ccccc1OC	·	20.6µM*	·	·	5.17µM*	·
CC(Cc1cnccn1)NC(=O)c1cc(COc2ccc(F)cc2F)on1 (configuration not stated)	13.2%	5.2%	-1.8%	?	?	17.4%
COc1cccc(C(O)c2nc(-c3ccc4ccccc4c3)cs2)c1 (configuration not stated)	?	-28.6%	·	14.5	?	?
c1ccc(N2CCOCC2)c(Nc2nc3ccccc3n3cnnc23)c1	-7.2%	16.4µM*	4.2%	-9.9	20.6µM*	-3.1%
CC(C)c1ccc(Cn2ccc3c4c(N)nc(NC5CC5)nc4ccc32)cc1	·	3.35µM*	·	·	4.73µM*	·
CCN(CC)CCCNC(=O)c1cc(-c2ccc(Cl)c(Cl)c2)on1	?	23.1µM*	·	-21.3	20.6µM*	?
COC(=O)c1ccc(Cl)c(NC(=O)NC23CC4CC(CC(C4)C2)C3)c1	-9.0%	18.4µM*	-7.9%	-14.4	23.1µM*	-26.3%
O=C(NC1CCCCC1)C(c1ccc(F)cc1)N(Cc1ccccc1)C(=O)CN1C(=O)c2ccccc2S1(=O)=O (configuration not stated)	-0.5%	20.6µM*	-4.2%	21.0	20.6µM*	12.4%
Cc1cccc(OCc2nnc(SCC(=O)N3c4ccccc4CCc4ccccc43)o2)c1	-13.5%	?	0.6%	?	?	-7.6%
COc1cc(-c2nnc(-c3ccncc3)o2)ccc1OCc1ccccc1	-0.9%	9.2µM*	·	0.3	?	2.6%
COc1cccc(-c2cc(NC=O)c3ncc(-c4ccc(OC)c(OC)c4)n3c2)c1	6.51µM*	4.11µM*	·	-29.7	5.17µM*	2.91µM*
O=C(NCc1ccncc1)C1CCN(S(=O)(=O)c2cc(Cl)ccc2Cl)CC1	0.9%	2.9%	-1.6%	21.0	-3.9%	2.2%
N#Cc1ccccc1OCC(=O)Nc1ccccc1C(=O)NC1CC1	-0.7%	-24.4%	-2.6%	-0.9	5.5%	3.6%
CC(C)C(=O)Nc1cccc(COc2cccc(CN(Cc3ccccc3)C(=O)OC(C)(C)C)c2)c1	-13.0%	?	?	1.2	?	-0.7%
CN(CC(=O)Nc1ccc(Cl)c(Cl)c1)C(=O)c1cccc2cccnc12	-2.7%	-26.9%	-1.1%	-0.7	?	-0.2%
Cc1c(NC(=O)C(C)OC(=O)/C=C/c2ccc3c(c2)OCO3)c(=O)n(-c2ccccc2)n1C (configuration not stated)	7.1%	-14.7%	·	-10.5	17.8%	22.4%
N=c1oc2ccccc2cc1-c1nc(-c2ccccc2)cs1	1.3%	23.1µM*	8.1%	-9.7	?	-5.3%
Cc1oc(-c2cc(F)ccc2F)nc1CN(C)Cc1ccc2nccnc2c1	3.4%	16.4µM*	·	21.5	?	1.5%
Cc1ccc(Cl)cc1N1CCN(CCCNc2ncnc3onc(-c4ccc(F)cc4)c23)CC1	·	18.4µM*	·	·	14.6µM*	·
CN(Cc1cccnc1)C(=O)CNC(=O)c1ccc(Cl)cc1Cl	-5.7%	1.4%	0.1%	0.0	11.8%	3.0%
COc1ccc(N(C(=O)c2cccnc2)S(=O)(=O)c2ccc(Cl)cc2)cc1	-3.6%	-14.9%	-17.4%	-15.7	?	-10.0%
Cc1ccc(N(CC(=O)NC2CCCCC2)S(=O)(=O)c2cccs2)cc1	6.1%	-20.9%	0.8%	1.7	-13.0%	2.1%
SMILES	HT1080 IDH1KD tx	DT40 TDP1 no CPT	uPA generation	IL1B secr inh	DT40 TDP1 CPT	HT1080-NT tox
O=C(O)c1ccccc1[O-].O=C(O)c1ccccc1[O-].[Zn+2]	·	0.1%	·	·	-5.8%	·
Cc1ccc2c(c1)C1(C(=O)N2)N2CCCC2C(C(=O)c2ccc3ccccc3c2)C12C(=O)Nc1ccccc12 (configuration not stated)	?	?	3.8%	-86.4*	16.4µM*	?
Cc1ccc(S(=O)(=O)N2CCc3cc4c(cc3C2C)OCCCO4)cc1 (configuration not stated)	-6.7%	?	-4.5%	-14.2	18.4µM*	?
CC(=O)Nc1ccccc1-c1nc2ccccc2n(CC(=O)Nc2ccc(C)c(Cl)c2)c1=O	·	-2.6%	·	·	-8.5%	·
CCCCCOc1ccc(C(C)(O)C(CN2CCOCC2)c2ccccc2)cc1 (configuration not stated)	-2.0%	20.6µM*	-4.7%	?	?	-9.1%
CC(=O)O[C@@H]1C(=O)O[C@@H]2[C@H]1OC(=O)[C@@H]2OC(C)=O	·	-1.7%	·	·	20.7%	·
CS(=O)(=O)N1CCC2(CC1)CN(Cc1nccs1)C2	·	-5.6%	·	·	8.0%	·
COc1ccc(CC(O)COS(N)(=O)=O)cc1 (configuration not stated)	8.1%	13.0%	-0.4%	7.8	-0.1%	7.9%
Cc1ccc2nc(Nc3ccc(C)c(C)c3)c3nncn3c2c1	25.2%	20.6µM*	2.6%	-5.6	?	6.7%
COc1ccc(CCNC(=O)CCC(=O)n2ncc3ccc(Cl)cc32)cc1OC	-11.1%	-0.8%	-7.3%	11.6	-28.7%	7.2%
Cc1ccc(S(=O)(=O)N(C)C)cc1NC(=S)NC12CC3CC(CC(C3)C1)C2	-24.0%	?	-1.5%	-19.6	?	-21.3%
COc1ccc(-n2cc(CNC3CCN(C)CC3)c(-c3cccc(F)c3)n2)cc1	20.6µM*	14.6µM*	-6.4%	-62.8*	14.6µM*	20.6µM*
COCCCNC(=S)N1CCN(C(c2ccccc2)c2ccccc2)CC1	-0.5%	?	-22.3%	11.0	-33.1%	-1.1%
Cc1cccc(C)c1C(O)c1ncc(-c2ccc(F)cc2)[nH]1 (configuration not stated)	-0.9%	?	·	-7.3	?	-2.0%
